Results from PubChem BioAssay (NCATS).
Where “and” joins values, the source holds several entries; their conditions need not be identical. Equal entries are not always repeated. Records with an inconclusive call do not appear. Unmarked numbers belong to inactive results. Calls of active or inactive are those of the source. Unless noted, the call rests on the fitted dose curve; in most records, active means well fitted curve in the direction sought with a large enough effect; inconclusive means small, poorly fitted or top-dose-only effect, or another doubt; inactive means no such curve, though single readings can be large; an effect the other way counts as inactive or inconclusive.

How the values were obtained:
[1] = biological target: Cytochrome P450 2D6 (Homo sapiens) (UniProt P10635); assay: Cytochrome P450 family 2 subfamily D member 6 (CYP2D6) small molecule antagonists: luciferase biochemical (cell-free) qHTS assay (AID 1645840; active means well fitted curve in the direction sought with a large enough effect in the repeat runs; an effect the other way counts as inactive or inconclusive; further: nearly all actives have a fitted effect of over 55% in size; on activity change, negative = inhibition: series mostly up to about 57 µM)
Summary of the method: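 P450-Glo luminescent screen: recombinant CYP2D6 enzyme–proluciferin substrate mix preincubated with compound 10 min at room temperature, then NADPH regeneration added for 1 h at room temperature. Detection reagent added for 20 min; luciferin light read as relative luminescence units.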

[2] = biological target: Cytochrome P450 2C9 (Homo sapiens) (UniProt P11712); assay: Cytochrome P450 family 2 subfamily C member 9 (CYP2C9) small molecule antagonists: luciferase biochemical (cell-free) qHTS assay (AID 1645842; active means well fitted curve in the direction sought with a large enough effect in the repeat runs; an effect the other way counts as inactive or inconclusive; further: nearly all actives have a fitted effect of over 55% in size; on activity change, negative = inhibition: series mostly up to about 57 µM)
Summary of the method: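 Luminescence, after 20 min with luciferin detection reagent, reflected CYP2C9 turnover during a 1 h NADPH-driven reaction at 37C. Enzyme-substrate mix contained 0.4% bovine serum albumin and was preincubated with compound 10 min at room temperature.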

[3] = Primary qHTS for inhibitors of nuclear receptor binding SET domain protein 2 (NSD2) in an isogenic RCH-ACV NSD2 p.E1099K mutant (9B) (AID 1645876); further: nearly all actives have a fitted effect of over 70% in size
[4] = Primary qHTS for inhibitors of nuclear receptor binding SET domain protein 2 (NSD2) in an RCH-ACV wild type WT cells (2C) (AID 1645877); further: nearly all actives have a fitted effect of over 70% in size
On the % scale 0 is the no-effect control and ±100 the full control effect; potency means the concentration at half of the fitted maximal effect.

Sequence of Cytochrome P450 2C9 (Homo sapiens) (P11712 whole entry, looked up): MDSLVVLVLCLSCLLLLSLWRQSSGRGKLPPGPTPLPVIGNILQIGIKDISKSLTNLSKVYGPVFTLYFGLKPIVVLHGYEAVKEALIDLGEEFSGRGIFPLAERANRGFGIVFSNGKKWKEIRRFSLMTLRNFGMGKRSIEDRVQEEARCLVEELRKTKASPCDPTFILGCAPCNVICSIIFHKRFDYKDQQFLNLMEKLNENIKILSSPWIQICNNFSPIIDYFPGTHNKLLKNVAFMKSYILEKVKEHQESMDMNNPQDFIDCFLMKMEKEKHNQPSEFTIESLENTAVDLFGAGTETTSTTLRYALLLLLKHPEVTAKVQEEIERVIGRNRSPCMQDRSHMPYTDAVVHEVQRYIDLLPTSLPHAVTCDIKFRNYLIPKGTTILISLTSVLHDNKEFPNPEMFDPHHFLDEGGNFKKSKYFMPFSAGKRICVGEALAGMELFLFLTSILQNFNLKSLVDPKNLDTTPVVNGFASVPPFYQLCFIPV
Sequence of Cytochrome P450 2D6 (Homo sapiens) (P10635 whole entry, looked up): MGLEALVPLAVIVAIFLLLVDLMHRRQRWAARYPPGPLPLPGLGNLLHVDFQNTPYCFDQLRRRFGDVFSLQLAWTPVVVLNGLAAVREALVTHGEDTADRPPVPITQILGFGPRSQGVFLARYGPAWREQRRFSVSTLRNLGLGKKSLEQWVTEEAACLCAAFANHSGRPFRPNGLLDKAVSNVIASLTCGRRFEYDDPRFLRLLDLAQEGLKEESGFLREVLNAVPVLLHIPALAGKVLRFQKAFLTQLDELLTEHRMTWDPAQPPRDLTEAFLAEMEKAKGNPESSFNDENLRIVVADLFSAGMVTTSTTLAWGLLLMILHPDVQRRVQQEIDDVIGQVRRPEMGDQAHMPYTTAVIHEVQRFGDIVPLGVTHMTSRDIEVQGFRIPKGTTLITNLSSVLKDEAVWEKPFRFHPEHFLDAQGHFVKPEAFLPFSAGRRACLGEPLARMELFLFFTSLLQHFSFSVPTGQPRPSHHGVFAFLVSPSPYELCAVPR

Structure (SMILES)	Potency [1]	Potency [2]	Potency [3]	Potency [4]	activity change, negative = inhibition [1]	activity change, negative = inhibition [2]
O=C(NC1(c2ccccc2)CC1)c1c(CN2CCC(N3CCCCC3)CC2)c(-c2cccc(C(F)(F)F)c2)nc2cc(Br)ccc12	4.77 µM (active)	23.9 µM (active)	12.9 µM (active)	10.3 µM (active)		
Cc1ccc(C2(C(=O)N3CCC(n4nc(-c5ccccc5)oc4=O)CC3)CC2)cc1	13.5 µM (active)	0.756 µM (active)	inactive	inactive		
COCc1c(Cl)ccc2c1CC[C@H]2c1ncc[nH]1	1.9 µM (active)	21.3 µM (active)	inactive	inactive		
Cc1cc2occ(CN(C)CCN(C)Cc3cn(-c4cccc(C(F)(F)F)c4)c4ccccc34)c(=O)c2cc1C	4.77 µM (active)	21.3 µM (active)	7.28 µM (active)	7.28 µM (active)		
N#CC(CCCN1CCC(O)(c2ccc(Cl)cc2)CC1)(c1ccccc1)c1ccccc1	0.536 µM (active)	23.9 µM (active)	5.15 µM (active)	6.49 µM (active)		
CCn1c(=O)c(-c2ccc(-c3cncs3)cc2Cl)cc2cnc(Nc3ccc(N4CCN(C)CC4)cc3)nc21	inactive	6.01 µM (active)	2.31 µM (active)	2.59 µM (active)		
O=C(Nc1ccc(Cl)cc1)c1ccccc1NCc1ccncc1	0.169 µM (active)	0.0379 µM (active)	10.3 µM (active)	18.3 µM (active)		
CN(C)Cc1ccc(-c2cnn3c(-c4cccc(NC(=O)c5cccc(C(F)(F)F)c5)c4)ccnc23)cc1	13.5 µM (active)	7.56 µM (active)	3.65 µM (active)	4.09 µM (active)		
CCN1C(C)(C)CC(Oc2ccc(C(=O)Nc3ccc(NC(=O)Nc4cc(C(C)(C)C)on4)cc3)nc2)CC1(C)C	19 µM (active)	inactive	4.11 µM (active)	6.51 µM (active)		
Cc1ccc(F)cc1S(=O)(=O)N[C@@H]1CCN(Cc2ccc(OC(C)C)cc2)C1	0.0169 µM (active)	6.01 µM (active)	16.3 µM (active)	18.3 µM (active)		
COC(=O)c1ccc(N2CCN(C)CC2)c(NC(=O)c2cccc(OC)c2)c1	6.01 µM (active)	inactive	inactive	inactive		
Cc1cn2cc(C(=O)N(C)CCO)cc(NC3CCOc4cccc(C)c43)c2n1 (stereo not drawn)	inactive	19 µM (active)	inactive	inactive		
OC1(CN2CCC(COc3noc4cccc(O[C@@H]5CCOC5)c34)CC2)CCOCC1	6.74 µM (active)	9.52 µM (active)	inactive	inactive		
Cc1csc(N(C(=O)CSc2ccc(-c3ccccc3)nn2)C2CC2)n1	inactive	10.7 µM (active)	inactive	inactive		
CNC1CN(c2ccc3c(=O)c(C(=O)O)cn(-c4nccs4)c3n2)CC1OC (stereo not drawn)			0.0836 µM (active)	0.0297 µM (active)	16.1% [at 11.5 µM]	4.23% [at 11.5 µM]
COc1ccc(C(=O)Nc2c(Cl)cncc2Cl)cc1OC1CCCC1	inactive	6.74 µM (active)	inactive	inactive		
CNc1cc2[nH]c(=O)n(-c3ccc(NC(=O)NS(=O)(=O)c4ccc(Cl)s4)cc3)c(=O)c2cc1F	inactive	inactive	inactive	inactive		
CC(=O)N1CCN(CCOc2ccc(C3CCN(C4=Nn5c(nnc5C(F)(F)F)CC4)CC3)cc2)CC1	inactive	12 µM (active)	5.15 µM (active)	6.49 µM (active)		
COc1ccc(N2CCN(C(=O)c3cc4c(s3)-c3ccccc3S(=O)(=O)C4)CC2)cc1	inactive	10.7 µM (active)	inactive	inactive		
C=CC(=O)Nc1cccc(Nc2nc(Nc3ccc(NC4CN(CCF)C4)cc3OC)ncc2C(F)(F)F)c1	13.5 µM (active)	0.268 µM (active)	4.59 µM (active) and 5.9 µM (active)	4.09 µM (active) and 6.61 µM (active)		
N#CC(CCCN1CCN(/N=C/c2cccnc2)CC1)(c1ccccc1)c1ccccc1	0.849 µM (active)	7.56 µM (active)	inactive	inactive		

Structure (SMILES)	Potency [1]	Potency [2]	Potency [3]	Potency [4]	activity change, negative = inhibition [1]	activity change, negative = inhibition [2]
C#CC(=O)N(c1ccc(OC)cc1OC)C(C(=O)NCC(=O)OCC)c1cccs1 (stereo not drawn)	12 µM (active)	12 µM (active)	0.183 µM (active)	0.0649 µM (active)		
CCNC(=O)c1noc(-c2cc(Cl)c(O)cc2O)c1-c1ccc(OC)cc1	26.8 µM (active)	3.38 µM (active)	0.129 µM (active)	0.115 µM (active)		
CNC(=O)[C@@H](c1ccccc1)N1CCc2cc(OC)c(OC)cc2[C@@H]1CCc1ccc(C(F)(F)F)cc1	4.77 µM (active)	6.74 µM (active)	23 µM (active)	16.3 µM (active)		
CCCCC1CCC(c2nc(-c3ccncc3)no2)CC1 (stereo not drawn)	0.536 µM (active)	5.35 µM (active)	inactive	inactive		
C[C@@H](NC(=O)C(=O)c1c[nH]c2ccc([N+](=O)[O-])cc12)c1ccccc1	inactive	inactive	inactive	inactive		
CC(C)(C)Oc1ccc(OCC2Cc3ccccc3CN2C(=O)c2cccc3ccccc23)cc1 (stereo not drawn)	inactive	1.69 µM (active)	inactive	inactive		
CC(=O)c1ccc2c(c1)[C@H](NC(=O)c1ccc(F)c(Cl)c1)[C@H](O)C(C)(C)O2	0.674 µM (active)	2.68 µM (active)	inactive	inactive		
O=C(NCCCCN1CCN(c2cccc(Cl)c2Cl)CC1)c1cc2ccccc2s1	0.301 µM (active)	3.79 µM (active)	20.5 µM (active)	23 µM (active)		
CCC(C)CNCC(=O)N1CCc2sccc2C1COc1cccc(C)c1 (stereo not drawn)	0.0952 µM (active)	13.5 µM (active)	16.3 µM (active)	20.5 µM (active)		
CCOC(=O)N1c2ccc(C(F)(F)F)cc2C(N(Cc2cc(C(F)(F)F)cc(C(F)(F)F)c2)C(=O)OC)CC1CC (stereo not drawn)	inactive	inactive	inactive	inactive		
CN1CCC(c2cn(C)c3ccc(OS(=O)(=O)c4c(F)cccc4F)cc23)CC1	12 µM (active)	9.52 µM (active)	18.3 µM (active)	23 µM (active)		
O=C(Nc1ccc(Cl)cc1)C1CCCN(C(=O)c2cccc(-c3ccco3)c2)C1 (stereo not drawn)	13.5 µM (active)	15.1 µM (active)	14.5 µM (active)	23 µM (active)		
Fc1ccc(-n2cc(CCCCN3CCC4(CC3)OCc3ccccc34)c3ccccc32)cc1	0.601 µM (active)	2.39 µM (active)	7.28 µM (active)	6.49 µM (active)		
Cc1nc(C#Cc2ccnc(Cl)c2)c(C)n1-c1ccc(OC(F)(F)F)cc1	10.7 µM (active)	8.49 µM (active)	18.3 µM (active)	10.3 µM (active)		
CCc1ccccc1OC[C@@H](O)CN[C@H]1CCCc2ccccc21	0.477 µM (active)	inactive	16.3 µM (active)	10.3 µM (active)		
O=C(NCCN1CCN(c2cccc3c2OCCO3)CC1)c1ccc(F)cc1	12 µM (active)	19 µM (active)	inactive	inactive		
C[C@@H](NC(=O)c1ccc(C#Cc2cccc(F)c2)cn1)C(C)(C)O	inactive	16.9 µM (active)	inactive	inactive		
O=C(Nc1ccc(-c2ccnc(Nc3ccc(N4CCOCC4)cc3)n2)cc1)C1CCCN1 (stereo not drawn)	inactive	2.13 µM (active)	4.61 µM (active)	4.11 µM (active)		
COCC(=O)NC/C=C/c1ccc2ncnc(Nc3ccc(Oc4ccc(C)nc4)c(C)c3)c2c1	10.7 µM (active)	8.49 µM (active)	20.5 µM (active)	16.3 µM (active)		
FC(F)(F)c1ccccc1-c1cc(C(F)(F)F)c2nc(C3=NOC4(CCCCC4)C3)[nH]c2c1	inactive	inactive	18.3 µM (active)	14.5 µM (active)		
CCOc1ccc(S(=O)(=O)N2CCCCCC2)c2ccccc12	inactive	7.56 µM (active)	inactive	inactive		
